Source: the supplement of paper PMC11732987, “Enantioselective OTUD7B fragment discovery through chemoproteomics screening and high-throughput optimisation” (Communications Chemistry, 2025)

Tests used:
Assay in all cases: log2 ratio of Biotin-Ahx-Ub-VS probe labelling (compound/DMSO); higher = less target engagement, active = hit call of the paper (q ≤ 0.05, log2 ratio ≤ -1)
Details in all cases: treatment time: 3 h
[1] = compound: CCC1N(CCc2sccc12)C(=O)CCl
Procedure, shortened: (§1)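 Compound at 50 or 200 µM, or DMSO, was applied for 3 h in triplicate to HEK293T lysate (495 µg per sample, Tris/CHAPS/IGEPAL buffer with protease inhibitors), after which Biotin-Ahx-Ub-VS was added at 0.5 µM final for 1 h. The labelled DUBs were pulled down with NeutrAvidin, digested with LysC and trypsin, and run by diaPASEF LC-MS/MS. Ratios are averaged base-two logs of compound over DMSO from median-normalised label-free quantities by unpaired t-test, counting only proteins with at least 2 unique peptides.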

[2] = compound: CN1c2ccccc2C(CS1(=O)=O)NC(=O)CCl
Procedure, shortened: as §1

[3] = compound: Cl.ClCC(=O)N1CCc2ncncc2C1
Procedure, shortened: as §1

[4] = compound: Cl.Cn1ncc2C(CCCc12)NC(=O)CCl
Procedure, shortened: as §1

[5] = compound: ClCC(=O)NC1CCOc2ccccc12
Procedure, shortened: as §1

[6] = compound: ClCC(=O)NC1CCCc2ccccc12
Procedure, shortened: (§2)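 Average ratios of compound to vehicle were obtained by unpaired t-test. Beforehand, 495 µg samples of HEK293T lysate in buffer with protease inhibitors were treated in triplicate with compound over a concentration series or vehicle for 3 h, then with 0.5 µM final Biotin-Ahx-Ub-VS for 1 h. Labelled deubiquitinases were NeutrAvidin-enriched, digested and quantified label-free by diaPASEF LC-MS/MS in Spectronaut, normalised to the global median. Values are log2 and cover proteins with at least two unique peptides.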

[7] = compound: ClCC(=O)N[C@@H]1CCCc2ccccc12
Procedure, shortened: as §2

[8] = compound: ClCC(=O)N[C@H]1CCCc2ccccc12
Procedure, shortened: as §2

[9] = compound: CCC1N(CCc2cc(OC)c(Cl)cc12)C(=O)CCl
Procedure, shortened: as §1

[10] = compound: CCCC1N(CCc2cc(OC)c(OC)cc12)C(=O)CCl
Procedure, shortened: as §1

Measured: log2 ratio of Biotin-Ahx-Ub-VS probe labelling

OTUD4 (UniProt Q01804)
Sequence of UniProt Q01804 (Q01804 whole entry): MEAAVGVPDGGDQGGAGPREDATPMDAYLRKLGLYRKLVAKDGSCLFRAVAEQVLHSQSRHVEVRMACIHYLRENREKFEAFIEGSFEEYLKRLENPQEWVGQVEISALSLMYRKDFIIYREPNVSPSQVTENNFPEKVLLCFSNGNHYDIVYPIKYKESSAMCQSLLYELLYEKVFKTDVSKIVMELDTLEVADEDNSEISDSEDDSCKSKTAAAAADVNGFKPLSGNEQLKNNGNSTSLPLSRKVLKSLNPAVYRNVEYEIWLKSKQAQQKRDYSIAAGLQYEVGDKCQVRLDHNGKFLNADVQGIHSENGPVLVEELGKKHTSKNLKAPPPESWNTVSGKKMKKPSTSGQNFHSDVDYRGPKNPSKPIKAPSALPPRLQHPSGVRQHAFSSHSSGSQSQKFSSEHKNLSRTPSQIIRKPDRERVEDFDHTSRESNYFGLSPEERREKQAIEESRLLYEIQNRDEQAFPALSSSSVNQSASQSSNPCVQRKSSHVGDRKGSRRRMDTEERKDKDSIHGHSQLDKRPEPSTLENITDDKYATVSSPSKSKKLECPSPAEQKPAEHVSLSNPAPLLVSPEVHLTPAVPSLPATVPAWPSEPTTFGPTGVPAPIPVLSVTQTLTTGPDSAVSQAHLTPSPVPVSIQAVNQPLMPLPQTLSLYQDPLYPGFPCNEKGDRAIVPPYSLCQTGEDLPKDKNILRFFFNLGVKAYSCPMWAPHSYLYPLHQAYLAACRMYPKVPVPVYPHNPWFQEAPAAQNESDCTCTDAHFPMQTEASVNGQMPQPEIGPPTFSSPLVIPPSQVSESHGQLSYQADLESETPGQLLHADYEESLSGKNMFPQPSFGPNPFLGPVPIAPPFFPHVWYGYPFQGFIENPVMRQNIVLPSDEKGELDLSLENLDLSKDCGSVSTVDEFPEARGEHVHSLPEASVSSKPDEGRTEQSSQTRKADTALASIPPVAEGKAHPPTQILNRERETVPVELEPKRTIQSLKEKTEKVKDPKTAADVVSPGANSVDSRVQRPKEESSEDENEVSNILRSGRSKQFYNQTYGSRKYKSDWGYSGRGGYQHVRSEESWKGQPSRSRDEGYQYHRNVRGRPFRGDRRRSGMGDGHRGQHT
inactive: [1]; compound concentration: 50uM -0.293 | [1]; compound concentration: 200uM -0.576 | [2]; compound concentration: 50uM -0.595 | [3]; compound concentration: 50uM -0.152 | [3]; compound concentration: 200uM -0.671 | [4]; compound concentration: 50uM -0.813 | [5]; compound concentration: 50uM -0.624 | [6]; compound concentration: 0.78uM -0.158 | [6]; compound concentration: 1.56uM -0.085 | [6]; compound concentration: 3.13uM -0.223 | [6]; compound concentration: 6.25uM -0.319 | [6]; compound concentration: 12.5uM -0.411 | [6]; compound concentration: 25uM -0.655 | [7]; compound concentration: 0.78uM -0.206 | [7]; compound concentration: 1.56uM -0.14 | [7]; compound concentration: 3.13uM -0.152 | [7]; compound concentration: 6.25uM -0.172 | [7]; compound concentration: 12.5uM -0.352 | [7]; compound concentration: 25uM -0.535 | [7]; compound concentration: 50uM -0.958 | [8]; compound concentration: 0.78uM -0.176 | [8]; compound concentration: 1.56uM -0.178 | [8]; compound concentration: 3.13uM -0.176 | [8]; compound concentration: 6.25uM -0.252 | [8]; compound concentration: 12.5uM -0.529 | [8]; compound concentration: 25uM -0.893 | [9]; compound concentration: 50uM -0.491 | [10]; compound concentration: 50uM -0.395 | [10]; compound concentration: 200uM -0.505
active: [2]; compound concentration: 200uM -1.51 | [4]; compound concentration: 200uM -1.46 | [5]; compound concentration: 200uM -1.33 | [6]; compound concentration: 50uM -1.21 | [6]; compound concentration: 100uM -1.92 | [6]; compound concentration: 200uM -2.86 | [7]; compound concentration: 100uM -1.39 | [7]; compound concentration: 200uM -2.13 | [8]; compound concentration: 50uM -1.41 | [8]; compound concentration: 100uM -2.07 | [8]; compound concentration: 200uM -2.61 | [9]; compound concentration: 200uM -1.4

ATXN3 (UniProt P54252)
Sequence of UniProt P54252 (P54252 whole entry): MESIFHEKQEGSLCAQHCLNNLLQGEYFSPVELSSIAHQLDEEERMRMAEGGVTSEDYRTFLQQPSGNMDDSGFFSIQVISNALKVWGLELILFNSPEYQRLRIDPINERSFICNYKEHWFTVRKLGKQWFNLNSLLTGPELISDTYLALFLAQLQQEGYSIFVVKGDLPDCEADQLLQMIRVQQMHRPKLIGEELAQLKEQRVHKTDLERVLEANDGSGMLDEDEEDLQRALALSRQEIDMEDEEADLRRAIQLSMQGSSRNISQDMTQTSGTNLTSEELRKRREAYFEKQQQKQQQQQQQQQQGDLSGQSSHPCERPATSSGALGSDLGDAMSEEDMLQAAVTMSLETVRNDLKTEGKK
inactive: [1]; compound concentration: 50uM -0.116 | [1]; compound concentration: 200uM -0.483 | [2]; compound concentration: 50uM -0.0445 | [2]; compound concentration: 200uM -0.365 | [3]; compound concentration: 50uM -0.35 | [4]; compound concentration: 50uM 0.199 | [4]; compound concentration: 200uM -0.212 | [5]; compound concentration: 50uM 0.00952 | [5]; compound concentration: 200uM -0.0594 | [6]; compound concentration: 0.78uM -0.108 | [6]; compound concentration: 1.56uM -0.213 | [6]; compound concentration: 3.13uM -0.478 | [6]; compound concentration: 6.25uM -0.165 | [6]; compound concentration: 12.5uM -0.236 | [6]; compound concentration: 25uM -0.301 | [6]; compound concentration: 50uM -0.18 | [6]; compound concentration: 100uM -0.156 | [6]; compound concentration: 200uM -0.285 | [7]; compound concentration: 0.78uM -0.286 | [7]; compound concentration: 1.56uM -0.107 | [7]; compound concentration: 3.13uM -0.24 | [7]; compound concentration: 6.25uM -0.0908 | [7]; compound concentration: 12.5uM -0.0507 | [7]; compound concentration: 25uM -0.218 | [7]; compound concentration: 50uM -0.0106 | [7]; compound concentration: 100uM -0.151 | [7]; compound concentration: 200uM -0.0598 | [8]; compound concentration: 0.78uM -0.183 | [8]; compound concentration: 1.56uM -0.0688 | [8]; compound concentration: 3.13uM -0.152 | [8]; compound concentration: 6.25uM -0.297 | [8]; compound concentration: 12.5uM -0.125 | [8]; compound concentration: 25uM -0.266 | [8]; compound concentration: 50uM -0.171 | [8]; compound concentration: 100uM -0.0739 | [8]; compound concentration: 200uM -0.312 | [9]; compound concentration: 50uM -0.248 | [10]; compound concentration: 50uM 0.126 | [10]; compound concentration: 200uM -0.435
active: [3]; compound concentration: 200uM -1.37 | [9]; compound concentration: 200uM -1.54

UCHL3 (UniProt P15374)
Sequence of UniProt P15374 (P15374 whole entry): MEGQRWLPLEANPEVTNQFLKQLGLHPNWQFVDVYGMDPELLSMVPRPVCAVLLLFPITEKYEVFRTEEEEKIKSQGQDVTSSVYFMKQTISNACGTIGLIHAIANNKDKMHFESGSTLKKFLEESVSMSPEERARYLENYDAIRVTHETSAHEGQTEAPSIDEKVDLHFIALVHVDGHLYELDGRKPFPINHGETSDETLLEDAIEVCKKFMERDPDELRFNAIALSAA
inactive: [1]; compound concentration: 50uM -0.196 | [1]; compound concentration: 200uM -0.314 | [2]; compound concentration: 50uM -0.297 | [2]; compound concentration: 200uM -0.153 | [3]; compound concentration: 50uM -0.183 | [3]; compound concentration: 200uM -0.417 | [4]; compound concentration: 50uM -0.099 | [4]; compound concentration: 200uM 0.0584 | [5]; compound concentration: 50uM -0.019 | [5]; compound concentration: 200uM -0.018 | [6]; compound concentration: 0.78uM -0.0289 | [6]; compound concentration: 1.56uM 0.0129 | [6]; compound concentration: 3.13uM -0.0693 | [6]; compound concentration: 6.25uM 0.048 | [6]; compound concentration: 12.5uM 0.0678 | [6]; compound concentration: 25uM -0.149 | [6]; compound concentration: 50uM 0.0701 | [6]; compound concentration: 100uM 0.149 | [6]; compound concentration: 200uM -0.0196 | [7]; compound concentration: 0.78uM -0.0917 | [7]; compound concentration: 1.56uM -0.101 | [7]; compound concentration: 3.13uM 0.0215 | [7]; compound concentration: 6.25uM 0.0584 | [7]; compound concentration: 12.5uM -0.0931 | [7]; compound concentration: 25uM -0.0862 | [7]; compound concentration: 50uM -0.186 | [7]; compound concentration: 100uM -0.142 | [7]; compound concentration: 200uM -0.0506 | [8]; compound concentration: 0.78uM -0.0451 | [8]; compound concentration: 1.56uM -0.0987 | [8]; compound concentration: 3.13uM 0.048 | [8]; compound concentration: 6.25uM 0.105 | [8]; compound concentration: 12.5uM -0.0766 | [8]; compound concentration: 25uM -0.0628 | [8]; compound concentration: 50uM -0.0352 | [8]; compound concentration: 100uM -0.00864 | [8]; compound concentration: 200uM -0.0634 | [9]; compound concentration: 50uM 0.093 | [9]; compound concentration: 200uM -0.266 | [10]; compound concentration: 50uM -0.509 | [10]; compound concentration: 200uM -0.431

USP28 (UniProt Q96RU2)
Sequence of UniProt Q96RU2 (Q96RU2 whole entry): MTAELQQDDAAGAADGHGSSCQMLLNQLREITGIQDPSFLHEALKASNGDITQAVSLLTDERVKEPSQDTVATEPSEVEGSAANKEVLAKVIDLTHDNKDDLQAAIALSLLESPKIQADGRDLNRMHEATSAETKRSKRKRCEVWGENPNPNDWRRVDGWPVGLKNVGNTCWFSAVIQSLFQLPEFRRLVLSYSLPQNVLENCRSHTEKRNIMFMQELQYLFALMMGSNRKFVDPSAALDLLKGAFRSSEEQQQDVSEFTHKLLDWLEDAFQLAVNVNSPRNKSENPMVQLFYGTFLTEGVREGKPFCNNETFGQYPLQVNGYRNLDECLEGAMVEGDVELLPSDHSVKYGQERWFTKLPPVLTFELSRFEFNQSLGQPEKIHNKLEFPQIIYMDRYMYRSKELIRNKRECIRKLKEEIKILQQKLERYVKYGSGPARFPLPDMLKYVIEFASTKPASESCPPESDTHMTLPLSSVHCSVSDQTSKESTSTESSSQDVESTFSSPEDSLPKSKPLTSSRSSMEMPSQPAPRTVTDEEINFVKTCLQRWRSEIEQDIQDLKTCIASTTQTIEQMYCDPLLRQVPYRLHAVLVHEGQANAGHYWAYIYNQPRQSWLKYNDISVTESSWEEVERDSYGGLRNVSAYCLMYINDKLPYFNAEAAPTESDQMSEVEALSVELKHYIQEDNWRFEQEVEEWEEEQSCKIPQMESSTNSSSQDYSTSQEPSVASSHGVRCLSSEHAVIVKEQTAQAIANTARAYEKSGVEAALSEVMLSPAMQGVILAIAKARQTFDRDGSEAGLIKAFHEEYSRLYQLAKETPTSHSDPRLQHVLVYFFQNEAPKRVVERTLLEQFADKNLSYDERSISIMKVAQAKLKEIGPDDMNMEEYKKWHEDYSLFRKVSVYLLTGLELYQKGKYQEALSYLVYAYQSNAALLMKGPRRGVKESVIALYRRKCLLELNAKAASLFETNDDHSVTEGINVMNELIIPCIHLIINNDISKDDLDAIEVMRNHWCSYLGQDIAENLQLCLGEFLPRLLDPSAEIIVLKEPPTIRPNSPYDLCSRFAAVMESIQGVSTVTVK
inactive: [1]; compound concentration: 50uM -0.105 | [1]; compound concentration: 200uM -0.495 | [2]; compound concentration: 50uM -0.127 | [2]; compound concentration: 200uM -0.556 | [3]; compound concentration: 50uM -0.0823 | [3]; compound concentration: 200uM -0.643 | [4]; compound concentration: 50uM 0.00687 | [4]; compound concentration: 200uM -0.349 | [5]; compound concentration: 50uM 0.0277 | [5]; compound concentration: 200uM -0.467 | [6]; compound concentration: 0.78uM -0.115 | [6]; compound concentration: 1.56uM 0.0493 | [6]; compound concentration: 3.13uM -0.068 | [6]; compound concentration: 6.25uM -0.0775 | [6]; compound concentration: 12.5uM -0.136 | [6]; compound concentration: 25uM -0.188 | [6]; compound concentration: 50uM -0.185 | [6]; compound concentration: 100uM -0.427 | [6]; compound concentration: 200uM -0.751 | [7]; compound concentration: 0.78uM -0.289 | [7]; compound concentration: 1.56uM -0.168 | [7]; compound concentration: 3.13uM -0.114 | [7]; compound concentration: 6.25uM -0.181 | [7]; compound concentration: 12.5uM -0.122 | [7]; compound concentration: 25uM -0.154 | [7]; compound concentration: 50uM -0.239 | [7]; compound concentration: 100uM -0.221 | [7]; compound concentration: 200uM -0.426 | [8]; compound concentration: 0.78uM -0.0897 | [8]; compound concentration: 1.56uM -0.144 | [8]; compound concentration: 3.13uM -0.065 | [8]; compound concentration: 6.25uM 0.0299 | [8]; compound concentration: 12.5uM -0.143 | [8]; compound concentration: 25uM -0.24 | [8]; compound concentration: 50uM -0.318 | [8]; compound concentration: 100uM -0.618 | [8]; compound concentration: 200uM -0.996 | [9]; compound concentration: 50uM -0.146 | [9]; compound concentration: 200uM -0.945 | [10]; compound concentration: 50uM -0.218 | [10]; compound concentration: 200uM -0.719
